# In PubChem BioAssay AID1850 (Southern Research Specialized Biocontainment Screening …, 2009):
# About 1,000 (0.32%) of roughly 310,000 compounds were called active. The list is a sample of the results. Measured potencies and affinities stand elsewhere. A number with no mark means an inactive call. How the calls were made is not given here.
# Assay: Inhibition of PhoP regulon, Salmonella typhi GFP reporter cells, confirmation, 4 h (AID 1850);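 further: 0% = induced wells with vehicle and 100% = uninduced wells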
# Details: Salmonella Typhi PhoP-promoter GFP reporter, fluorescence, at 50 µM, active compounds read high
row,Compound,inhibition [%]
1,COc1ccccc1C(=O)Nc1nnc(SCC(=O)Nc2ccc3c(c2)oc2ccccc23)s1,-0.02
2,COc1cc(/C=C2/NC(=O)NC2=O)ccc1OCC(=O)Nc1ccc(F)cc1,1.58
3,C=CCn1c(CSc2ccc(C)cc2)n[nH]c1=S,2.92
4,Cn1ncc(Cl)c1C(=O)N1CCN(c2ncccn2)CC1,10.1
5,Cc1cccc(NC(=O)COC(=O)CCCC2=NS(=O)(=O)c3ccccc3N2)c1,-3.69
6,C=C(C)CC1N(c2cccc(OC)c2)C(=O)C2C(C(=O)O)C3C=CC21O3 (stereo not given),-1.1
7,CCCCn1c(=O)[nH]c(=O)c2c1nc(-c1cc(Br)ccc1OC)n2C,1.08
8,O=C(CSC(=S)N1CCCC1)Nc1ncc(Cl)cc1Cl,-5.14
9,CC(O)(CS(=O)(=O)Cc1ccccc1)C(=O)Nc1ccc(C(F)(F)F)cc1 (stereo not given),9.99
10,CCc1ccccc1NC(=O)COc1cccc(-n2cnnn2)c1,-5.08
11,CC(C)OCCCNC(=O)c1ccc(NC(=O)C2=CSCCO2)cc1,-8.42
12,COc1ccc(S(=O)(=O)N2CCN(c3ncccn3)CC2)cc1[N+](=O)[O-],-20.4
13,Cc1cc(C)n(-c2nc(O)cc(=O)[nH]2)n1,-1.88
14,Cc1cc(Nc2ccccc2)n(-c2nc3ccccc3[nH]2)n1,-0.39
15,Cc1ccc(Nc2cc(C)nn2-c2nc(C)cc(C)n2)cc1,5.85
16,Cc1cc(C)n(-c2nnc(C)c(=O)[nH]2)n1,-0.21
17,FC(F)(F)c1cccc(Oc2cc(C(F)(F)F)nc(-c3ccccn3)n2)c1,1.08
18,CCOc1ccc(N2C(=O)C3ON(c4ccccc4)C(c4cccs4)C3C2=O)cc1 (stereo not given),9.38
19,CCCCC(=O)N1CCN(c2nc3ccc(F)cc3s2)CC1,-7.63
20,Cc1cc(C)cc(NC2=C(N)C(=O)c3ccccc3C2=O)c1,-9.49
21,Nc1ccc(Br)c2c1C(=O)c1ccccc1C2=O,-1.04
22,Nc1ccc2c(c1)C(=O)C(=O)c1ccccc1-2,6.22
23,O=C1C(=O)c2ccc(-c3ccccc3)cc2-c2ccccc21,1.01
24,COc1ccc(/C=C/C(=O)c2ccc(O)cc2)cc1CN1CCOCC1,-8.66

row,Compound,inhibition [%]
1,CC(=O)Oc1ccc2c(=O)oc(-c3ccccc3C)nc2c1,-4.89
2,CN(C)CCOC1c2ccccc2C=Cc2ccccc21,10.7
3,O=C1N=C2SCCN2/C1=C\c1ccc(Cl)cc1,3.83
4,O=C(NCc1nc(-c2ccccc2)no1)c1cccs1,-6.48
5,COc1cccc(/C=N/NC(=O)CN2CC(c3ccccc3)CC2=O)c1O (stereo not given),3.81
6,COc1cccc(/C=N/NC(=O)CN2CC(c3ccccc3)CC2=O)c1OC (stereo not given),-3.73
7,COc1cc(OC)c(C2=NOC(C(=O)N3CCc4ccccc4C3)C2)cc1Cl (stereo not given),-5.06
8,COC(=O)c1cccc(N(CC(=O)NC2CCCCC2)C(=O)CNC(=O)c2cccs2)c1,7.52
9,CCN(CC)c1ccc(CNc2nc3ccccc3n2CCN2CCOCC2)cc1,6.95
10,COc1ccc(CNc2nc3ccccc3n2CCN2CCCCC2)cc1,-9.45
11,COC(=O)N/N=C/c1ccccc1Cl,9.79
12,COC(=O)N/N=C/c1ccccc1,3.82
13,O=C(CSc1ccc2c(c1)OCCO2)NC(=O)Cc1ccccc1,-0.51
14,Cc1cccc(/C=C/c2onc(C)c2S(=O)(=O)N2CCC(C(=O)N3CCCCCC3)CC2)c1,-16.2
15,CCOC(=O)c1cc2c(=O)n3ccccc3nc2n(C)c1=NC(=O)c1c(-c2c(F)cccc2Cl)noc1C,-5.85
16,CC1CCCCN1CCCNC(=O)c1ccc(Br)cc1 (stereo not given),8.17
17,CC(C)CNC(=O)COC(=O)c1ccc(Cl)c(S(=O)(=O)N2CCc3ccccc32)c1,1.54
18,C[C@@H](NCCc1ccc(O)cc1)[C@@H](O)c1ccc(O)cc1,-9.6
19,C[C@H](NCCc1ccc(O)cc1)[C@H](O)c1ccc(O)cc1,-4.37
20,Cc1ccnc(NC(=O)C(C)N2C(=O)c3ccccc3S2(=O)=O)c1 (stereo not given),6.11
21,CCOc1ccccc1NC(=O)NNC(=O)c1ccc2ccccc2c1,9
22,O=C(Nc1nnc(-c2ccco2)o1)c1ccc(Cl)s1,2.73
23,COc1cccc(-c2nnc(NC(C)=O)o2)c1,-10.6
24,COCCN(C(=O)COC(=O)C1(C)CC1(Cl)Cl)c1c(N)n(Cc2ccccc2)c(=O)[nH]c1=O (stereo not given),-4.07

row,Compound,inhibition [%]
1,O=C(NC1CCN(C(=S)Nc2ccc(F)cc2)CC1)C1CCCCC1,1.22
2,Cc1ccc(CNC(=O)C2CCC(=O)N(Cc3cccc(C(F)(F)F)c3)C2)o1 (stereo not given),-2.94
3,O=C(CCN(CCO)Cc1ccccc1)Nc1ccc(Br)cc1,20.3
4,Cc1ccc(NC(=O)CN(C)C2CCCCC2)cc1Cl,17.3
5,Cc1ccc(NC(=O)CNCc2cccs2)cc1Br,2.2
6,Cc1ccc(NC(=O)CNCc2ccccc2)c(Br)c1,19.8
7,CN(CC(=O)Nc1ccc(Cl)c(Cl)c1)C1CCCCC1,9.2
8,CCN(CCC(=O)Nc1cc(OC)cc(OC)c1)Cc1ccccc1,-6.75
9,N#Cc1cc(NC(=O)c2ccc(F)cc2)c(=O)n2c1[nH]c1ccccc12,-0.7
10,CCn1cc(CN2CCC(C(=O)Nc3cccc(-c4cccc(OC)c4)c3)CC2)cn1,-5.91
11,CN1CCN(C(=O)/C(=C\c2ccccc2)c2ccccc2)CC1,3.28
12,Cc1cccc(-n2cc(-c3ccccc3)c3c(=O)[nH]cnc32)c1,-10.3
13,COc1ccc(CCNC(=O)CN(c2cccc([N+](=O)[O-])c2)S(C)(=O)=O)cc1,-12
14,Cc1ccccc1C(=O)N1CCN(S(=O)(=O)c2ccccc2)CC1,-4.37
15,O=C(CSc1nnc(SCc2ccccc2Cl)s1)N/N=C/c1ccc(C(=O)O)cc1,-6.94
16,COC(=O)c1cc(S(=O)(=O)N2CCN(c3ccccc3F)CC2)c[nH]1,-1.3
17,O=C1CSC(=S)N1c1cccc(Cl)c1,-2.26
18,O=C(O)c1cccc(N2C(=O)CSC2=S)c1,65.1
19,Cc1cc(NC(=O)NN2CCOCC2)nn1-c1c(Cl)cccc1Cl,-1.26
20,Nc1nc(SCC(=O)Nc2ccc([N+](=O)[O-])cc2)[nH]c(=O)c1NC(=O)c1ccc(Br)o1,-2.49
21,c1cncc(-c2nnc(SCc3cccc4ccccc34)o2)c1,8.54
22,c1ccc2c3c([nH]c2c1)-c1[nH]ncc1CC3,-5.34
23,Cc1ccc2[nH]c3c(c2c1)CCc1cn[nH]c1-3,-6.69
24,Cc1ccc2c(c1)C1C3CCC(C3)C1S(=O)N2 (stereo not given),-0.67

row,Compound,inhibition [%]
1,COc1cc2ccccc2cc1C(=O)Nc1cccnc1,-16.1
2,Nc1nc(-c2ccccn2)nc(N)c1Cc1ccc(Cl)cc1Cl,-4
3,Nc1nnc(Cc2ccc(Cl)cc2Cl)s1,-0.54
4,Clc1ccc(Cc2ccc(Cl)nn2)c(Cl)c1,-3.15
5,Cc1nc(N)c(Cc2ccccc2F)c(N)n1,8.16
6,CCOC(=O)C1(Cc2cccc(OC)c2)CCN(Cc2cnc(SC)nc2)CC1,-3.1
7,CC(/C=C/c1ccc2c(c1)OCO2)=N/NC(=O)COc1ccc(C)cc1,-7.1
8,CS(=O)(=O)c1ccc(Cl)c(NC(=O)COC(=O)/C=C/c2cnc3ccccc3n2)c1,5.47
9,O=C(Nc1nc(-c2cccs2)cs1)c1ccc(Cl)s1,-14
10,Cc1csc(NC(=O)c2ccc(Br)s2)n1,11.7
11,O=C(Nc1nc(-c2ccccn2)cs1)c1ncc(Cl)c(Cl)c1Cl,-0.4
12,O=C(Nc1nc(-c2ccccn2)cs1)c1ccco1,2.93
13,COC(=O)C(Cc1ccccc1)N1CCS(=O)(=O)CC1 (stereo not given),9.2
14,CCCCOc1ccc(/C(O)=C2/C(=O)C(=O)N(CCN(C)C)C2c2ccc(O)c(OC)c2)cc1 (stereo not given),-11.8
15,O=C(Nc1ccccn1)c1ccc2c(c1)S(=O)(=O)c1ccccc1C2=O,-0.07
16,COc1ccccc1CNc1cc(C)ccc1C,4.32
17,COc1ccc(CCN(Cc2nc3ccccc3c(=O)[nH]2)C(=O)C2CC2)cc1,-4.16
18,Cc1ccc(C(=O)N/C(=C/c2ccc(-c3ccc([N+](=O)[O-])cc3)o2)C(=O)NCCCN(C)C)cc1,-1.29
19,CN(C)CCNC(=O)/C(=C/c1ccc(-c2cccc(Cl)c2)o1)NC(=O)c1ccccc1,20.4
20,CN(C)CCCNC(=O)/C(=C\c1ccc(-c2ccc(Br)cc2)o1)NC(=O)c1ccccc1,22.2
21,CN(C)CCCNC(=O)/C(=C/c1ccc(-c2ccc([N+](=O)[O-])cc2)o1)NC(=O)c1ccccc1,8.87
22,Cc1ccc(C(=O)N/C(=C\c2ccc(-c3cccc([N+](=O)[O-])c3)o2)C(=O)NCCCN(C)C)cc1,16.2
23,Cc1ccc(C(=O)N/C(=C\c2ccc(-c3ccccc3[N+](=O)[O-])o2)C(=O)NCCCN(C)C)cc1,-1.46
